Reference: the OligoGym collection

Target: RASGRP2
Experiment: pooled miR-30 sensor sort-seq; sequence = guide strand
Conditions: shRNA

Row | Sequence | sensor-assay potency score (higher = more potent)
1 | TAGGAAACCATCTCCTCCCTGC | 0.463
2 | TAGCAGAGCCTTCAGCTCCTTG | -0.951
3 | TTCAAGTCAAACTCCGCTGGGA | 0.724
4 | TTAGGCTGCTGTGCCGTCGGTT | -0.65

Target: RASIP1
Experiment: as above
Conditions: shRNA

Row | Sequence | sensor-assay potency score (higher = more potent)
5 | TTTTCTGAGCGCTCCTTGCCTC | -0.853
6 | TGAATAGAGAGTCTTGGTGAGG | -1.22
7 | TCAACTGATCGAAGTCCCCGGG | 0.0667
8 | TTGAATAGAGAGTCTTGGTGAG | 0.37
9 | TAGGTCTCAATCCTGGAGGCAT | -0.489
10 | AAGAAGACTTGACAGAGGCTGC | 0.0487
11 | TTCCAAGTCATTGCAGAGCTGT | -0.369
12 | TTGACCTCGTTCCATCAGCGAG | -1.71
13 | TTGGTCAGCCTCCTTCTCCATT | -1.48
14 | TGGAGCAGCAGGAAGTAGGGGC | 0.0878
15 | TTAGGCTGCTCCATGAAGCCTT | -0.552
16 | TTGGAGAAGAAGAACAAGTAGC | -0.187
